High-throughput results from PubChem.
DT40 TDP1 no CPT: qHTS for Inhibitors of human tyrosyl-DNA phosphodiesterase 1 (TDP1): qHTS in cells in absence of CPT. 420,000 compounds, 15% hits. DT40 Tdp1-/- hTDP1 cells, no CPT, ATP luminescence, 48 h. Potency, µM (highest dose often 46.2 µM), for the others: at the highest dose activity change, negative = growth inhibition, hits mostly inhibitors; further: potency means the concentration at half of the fitted maximal effect; nearly all actives have a fitted effect of over 55% in size
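Stably hTDP1-transfected Tdp1-null chicken DT40 cells were treated with library compounds minus camptothecin and grown for at least 48 hr at 37 °C, after which cellular ATP was quantified by luminescence.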
ELG1 repair inh: ELG1-dependent DNA repair inhibition; HEK293T ELG1-luciferase reporter, luminescence, 16 h; DNA damage induced by 5-fluorouridine; Potency, µM (series often up to 46.1 µM), without a hit: at the top dose activity change, negative = inhibition, usual class: inhibitors; 330,000 compounds, 2.3% hits; further: potency means the concentration at half of the fitted maximal effect; nearly all actives have a fitted effect of over 55% in size
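Quantitative HTS, concentration-response format. 2,000 cells/well co-treated with 5-fluorouridine and compound, 16 hr in 5% CO2 at 37 °C; ONE-Glo luminescence read after 30 min.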
Giardia killer: Giardia lamblia killing; Giardia lamblia trophozoite viability; activity change, % at 7.66 µM, hits read low; 340,000 compounds, 0.15% hits; AID 540267; in the data active means activity change below about -80%; inconclusive means between about -30% and that limit;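 further: parasites exposed to compound for two days anaerobically before the ATP read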
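Media and compound were dispensed first, then trophozoites at 100 cells/well; plates sat 48 hrs at 37 deg C without oxygen before ATP luminescence reagent was added and read after 15-30 min at room temperature.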
TDP1 block: TDP1 (human) enzyme inhibition | Q9NUW8 | recombinant TDP1, AlphaScreen DNA substrate cleavage | Potency, µM (highest dose often 130 µM), for inactives: top-dose activity change, negative = inhibition, most hits filed as inhibitors | 350,000 compounds, 0.28% hits; further: potency means the concentration at half of the fitted maximal effect; nearly all actives have a fitted effect of over 40% in size
Target sequence (Q9NUW8 whole entry, looked up): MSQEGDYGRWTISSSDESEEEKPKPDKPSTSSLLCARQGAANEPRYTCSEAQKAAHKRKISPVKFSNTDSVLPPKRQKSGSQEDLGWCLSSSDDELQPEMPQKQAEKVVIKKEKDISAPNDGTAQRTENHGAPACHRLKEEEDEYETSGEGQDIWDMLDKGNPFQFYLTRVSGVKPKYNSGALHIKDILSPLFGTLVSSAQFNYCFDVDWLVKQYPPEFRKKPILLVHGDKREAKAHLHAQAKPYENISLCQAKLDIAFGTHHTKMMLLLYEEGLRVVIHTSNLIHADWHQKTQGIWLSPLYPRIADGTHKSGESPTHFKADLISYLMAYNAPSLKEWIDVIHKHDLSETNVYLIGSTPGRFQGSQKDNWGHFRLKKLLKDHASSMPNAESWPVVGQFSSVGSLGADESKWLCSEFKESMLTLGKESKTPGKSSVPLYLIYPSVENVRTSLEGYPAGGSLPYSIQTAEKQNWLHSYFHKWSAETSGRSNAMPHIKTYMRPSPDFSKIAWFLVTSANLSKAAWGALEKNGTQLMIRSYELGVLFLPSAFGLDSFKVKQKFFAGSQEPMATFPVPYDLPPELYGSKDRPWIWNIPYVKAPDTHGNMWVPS
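Tdp1 1 nM final; 15 min RT w/ cpd; substrate 15 nM, 5 min; beads 10 ug/ml, 10 min; AlphaScreen read. Neg ctrl: no enzyme.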
TDP1 cell CPT: growth inhibition of DT40 Tdp1-/-;hTDP1 cells with camptothecin (screen for TDP1 inhibitors). chicken DT40 Tdp1-/-;hTDP1 cells + 20 nM CPT, ATP luminescence, 48 h. Potency, µM (series often up to 46.2 µM), for the others: top-dose activity change, negative = growth inhibition, hits mostly inhibitors. 420,000 compounds, 12% hits; further: potency means the concentration at half of the fitted maximal effect; nearly all actives have a fitted effect of over 55% in size
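Chicken DT40 Tdp1-/- cells complemented with human TDP1, 400 cells/well, exposed to compounds plus 20 nM camptothecin for at least 48 h at 37 C; viability read as ATP content by CellTiter-Glo luminescence.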
IL1B secr inh: inflammasome signaling inhibition, IL-1 beta readout; THP-1 LPS/ATP IL-1B secretion, AlphaLISA, 16 h; stronger effect = lower value; activity change, % at 57.5 µM; 360,000 compounds, 4.7% hits; AID 743279; in the data active means activity change below about -50%; inconclusive means mostly about -30% to -49%
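THP-1 cells pretreated 1 hr with compounds (up to 57.5 uM final), then stimulated with LPS (250 ng/mL final) plus ATP (1.25 mM final); secreted IL-1B measured by AlphaLISA after 16 hr, decreased signal indicating inhibition.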
* = called active by the depositor; u = inconclusive; x = no result given; [ ] = remark or other dose. The list is not random: actives were taken first. Their share in the collection is about 19%. Unless noted, the call rests on the fitted dose curve; in most records, active means well fitted curve in the direction sought with a large enough effect; inconclusive means small, poorly fitted or top-dose-only effect, or another doubt; inactive means no such curve, though single readings can be large; an effect the other way counts as inactive or inconclusive. On the % scale 0 is the no-effect control and ±100 the full control effect.

SMILES	DT40 TDP1 no CPT	ELG1 repair inh	Giardia killer	TDP1 block	TDP1 cell CPT	IL1B secr inh
Cc1cccc(-n2ncc3c2CCCC3NC(=O)c2cccs2)c1C (centres undefined)	18µM*	x	x	x	u	1
CCOc1ccc(CCN2C(=S)N([C@@H](Cc3ccc(O)cc3)CN3CCC[C@@H]3CN3C(=S)NC[C@@H]3CC(C)C)C[C@@H]2CC(C)C)cc1	21µM*	x	x	x	16µM*	-59*
COc1ccccc1-c1nnc(NC(=O)C(C)SC2=NCCS2)s1 (centres undefined)	u	u	8	5%	21µM*	u
N#C/C(=C(/O)COC(=O)c1ccc(Cl)c(S(=O)(=O)N2CCOCC2)c1)c1nc2ccccc2[nH]1	-8%	u	-19	7%	7%	6
CCOc1cc(-c2noc(-c3ccncc3)n2)cc(Br)c1OC	16µM*	11%	-8	7%	u	19
CCOc1cc(N2CCOCC2)c(OCC)cc1NC(=O)COC(=O)c1ccc(OC)c([N+](=O)[O-])c1	23µM*	x	7	x	15µM*	0
C=CCCC1CN(CCCC)S(=O)(=O)c2c(F)cccc2O1 (centres undefined)	u	x	8	x	u	-14
Clc1cccc(Nc2nc(N3CCOCC3)nc(N3CCOCC3)n2)c1	u	u	3	9%	u	u
Cc1cc(-c2ccccc2)nc(N(C)NC(=O)c2c(F)cccc2F)c1S(C)(=O)=O	23µM*	18µM*	7	-5%	u	-19
COc1cccc2cc(C(=O)NCc3ccccc3)c(=N)oc12	u	u	-3	3%	21µM*	-105*
COc1ccccc1OCCSc1nc(-c2ccc(C(C)(C)C)cc2)nc2cc(=O)[nH]n12	u	x	x	0%	13µM*	x
COc1ccccc1CCC(=O)Nc1ccc2c(c1)c(=O)n(C)n2-c1cccs1	3.7µM*	x	x	x	3.7µM*	67
Cc1cc(Nc2cccc(Cl)c2)nc(N2CCOCC2)n1	u	u	16	0%	15µM*	2
CN(C)CCNC(=O)c1cccc(-c2cnc3c(NC=O)cc(-c4ccc(C(=O)N5CCOCC5)cc4)cn23)c1	12%	x	x	x	-1%	-5
COC(=O)CC1(C(=O)OC)Oc2ccc(Br)cc2C(=O)N1c1ccc(Br)cc1Cl (centres undefined)	4.1µM*	23µM*	-14	-3%	5.8µM*	-28
C[C@@H](c1ccccc1)N1C(=O)[C@H]2[C@@H]3[C@H](O)[C@H](O)CC(=O)[C@H]3CC[C@H]2C1=O	x	x	x	5%[21 µM]	x	x
COc1ccc(N(C(=O)c2snc(C(N)=O)c2N)C(C(=O)NC2CCCC2)c2ccc(F)cc2)c(OC)c1 (centres undefined)	u	-2%	5	0%[0.0935 µM]	-28%	8
Cc1cccc(OCCN2CSC(=S)N(C)C2)c1	3.3µM*	5%	-8	2%	4.6µM*	-96*
CC(=O)N1c2ccc(S(=O)(=O)N3CCCC(C(=O)N4CCCCC4)C3)cc2CC1C (centres undefined)	u	-11%	-5	x	u	18
CC(C)N1CCN(Cc2ccc(-c3ccccc3)cc2)CC1CCO (centres undefined)	u	-5%	4	4%	2%	-15
CCOc1ccc(-c2nnc(SCc3nnc(-c4ccccc4)o3)n2-c2ccccc2F)cc1	23µM*	u	-9	3%	16µM*	-4
CN(C)CCN(C)Cc1c2ccccc2c(CN(C)CCN(C)C)c2ccccc12	18µM*	-8%	13	x	18µM*	-84*
Cc1ccc(C)c(CNC(=O)Nc2ccccc2)c1	-24%	u	-27	-1%	-24%	-10
Cc1ccc(Cl)cc1NC(=O)Cn1c(=O)n(CCC(=O)NCc2ccc3c(c2)OCO3)c(=O)c2sccc21	0%	x	x	3%	-6%	x
Cc1ccc(NC(=O)CN(c2ccc(Cl)cc2)S(=O)(=O)c2cc([N+](=O)[O-])ccc2Cl)cc1	23µM*	-23%	-20	3%	u	-99*
SMILES	DT40 TDP1 no CPT	ELG1 repair inh	Giardia killer	TDP1 block	TDP1 cell CPT	IL1B secr inh
COc1ccc(N2CCN(CCCNC(=O)C(=O)c3c(C)n(C)c4ccccc34)CC2)cc1	-3%	5%	-11	8%	17%	-6
Cc1ccc(-c2nc3cc(NS(=O)(=O)c4ccc(C)cc4)ccc3o2)cc1	u	-1%	1	4%	14µM*	15
NC(=S)NCCCC(N)C(=O)O (centres undefined)	x	x	x	-6%[56.1 µM]	x	x
O=C(O)Cn1cnc2scc(-c3ccccc3)c2c1=O	-14%	1%	-4	5%	-19%	23
CCOc1ccccc1N1CCN(C(=O)CN2C(=O)NC3(CCCC3)C2=O)CC1	-5%	5%	-12	-6%	-4%	-1
CCN(CC)c1ccc(S(=O)(=O)N2CCCCC2)cc1NC(=O)C1CSC2(C)CCC(=O)N12 (centres undefined)	9.2µM*	u	9	0%	u	-50*
CC(=O)Nc1ccccc1/C=C/c1ccc2c(C)cc(C)c(O)c2n1	16µM*	-16%	7	1%	u	1
Cc1ccc(-n2c(C)cc(/C=N/Nc3ccc([N+](=O)[O-])cn3)c2C)cc1	-26%	u	12	9%	-16%	-11
COc1ccc(-c2c(C3C4C=CCC(C)C4C(=O)N3Cc3ccccc3)ccc3ccccc23)cc1 (centres undefined)	x	x	-10	9%	x	x
COc1ccc(CC(=O)NCC(c2cccs2)S(=O)(=O)c2ccc(F)cc2)cc1 (centres undefined)	u	x	x	3%	u	x
CCOC(=O)c1c(C)oc2nc(C)nc(NCC3CCN(Cc4ccc(F)cc4)CC3)c12	u	x	x	2%	-29%	x
O=C(Nc1ccc(Cl)cc1)C1Cc2c(-c3ccccc3Oc3ccccc3)ccnc2O1 (centres undefined)	u	x	x	x	23µM*	-53*
COc1ccc(-c2nc3cc(NC(=O)COc4ccccc4C)ccc3o2)cc1	-23%	x	x	2%	-28%	x
COc1ccc(-c2noc(CCC(=O)NCCCN3CCN(c4ccccc4F)CC3)n2)cc1	16µM*	u	-7	3%	23µM*	-23
